Data published in PubChem BioAssay AID1159580 (chemical genetic matrix, 2015).
Among all 5,500 compounds or so, about 2,000 (36%) were called active. Another 18% or so got no clear call; they are omitted. Rule as the data show it: active = normalized growth mostly below about 0.91 (no sharp cut-off); inconclusive = no clear call, values can overlap the other calls; inactive = mostly above about 0.92. The list shows a part of the results.

Experiment: chemical genetic growth profiling, strain panel (AID 1159580);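 also: tested at 20 µM; growth read once vehicle control cultures reached saturation at 30 °C; 1 = growth at the plate median or of vehicle wells; lower values mean less growth of the strain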
Details: S. cerevisiae deletion strains, growth OD

Measured: normalized growth

CC1=NN=C(c2ccc(N)cc2)c2cc3c(cc2C1)OCO3
inactive: locus YAL013W, strain DEP1, stronger effect = lower value 0.989 | locus YAL040C, strain CLN3, stronger effect = lower value 0.968 | locus YCL061C, strain MRC1 (second series), stronger effect = lower value 0.991 | locus YDR363W, strain ESC2, stronger effect = lower value 0.986 | locus YER002W, strain NOP16, stronger effect = lower value 0.967 | locus YMR263W, strain SAP30, stronger effect = lower value 0.996 | locus YMR307W, strain GAS1, stronger effect = lower value 1 | locus YNL128W, strain TEP1, stronger effect = lower value 0.983 | locus YNL153C, strain GIM3, stronger effect = lower value 0.957 | locus YNL175C, strain NOP13, stronger effect = lower value 0.968 | locus YNL197C, strain WHI3, stronger effect = lower value 0.964 | locus YNL224C, strain SQS1, stronger effect = lower value 0.989 | locus YOR083W, strain WHI5 (second series), stronger effect = lower value 0.936 | locus YPL055C, strain LGE1, stronger effect = lower value 0.984

Cc1nnc2n1N=C(c1ccc(CC(C)C)cc1)C(C)S2 (stereo not given)
inactive: locus YAR019C, strain CDC15, stronger effect = lower value 0.971 | locus YBL105C, strain PKC1, stronger effect = lower value 0.975 | locus YBR135W, strain CKS1, stronger effect = lower value 0.964 | locus YBR136W, strain MEC1, stronger effect = lower value 0.975 | locus YBR160W, strain CDC28, stronger effect = lower value 0.978 | locus YDL017W, strain CDC7, stronger effect = lower value 0.982 | locus YDL028C, strain MPS1, stronger effect = lower value 0.972 | locus YDL101C, strain DUN1, stronger effect = lower value 0.965 | locus YDL108W, strain KIN28, stronger effect = lower value 0.97 | locus YDL132W, strain cdc53, stronger effect = lower value 0.972 | locus YDL214C, strain PRR2, stronger effect = lower value 0.98 | locus YDR052C, strain DBF4, stronger effect = lower value 0.977 | locus YDR054C, strain cdc34, stronger effect = lower value 0.973 | locus YDR226W, strain ADK1, stronger effect = lower value 0.966 | locus YDR477W, strain SNF1, stronger effect = lower value 0.975 | locus YER123W, strain YCK3, stronger effect = lower value 0.941 | locus YER133W, strain GLC7, stronger effect = lower value 0.972 | locus YFL009W, strain cdc4, stronger effect = lower value 0.971 | locus YFL029C, strain CAK1, stronger effect = lower value 0.971 | locus YFR003C, strain YPI1, stronger effect = lower value 0.978 | locus YFR019W, strain FAB1, stronger effect = lower value 0.986 | locus YFR028C, strain CDC14, stronger effect = lower value 0.969 | locus YGR040W, strain KSS1, stronger effect = lower value 0.979 | locus YGR052W, strain FMP48, stronger effect = lower value 1.05 | locus YGR092W, strain DBF2, stronger effect = lower value 0.971 | locus YHR030C, strain SLT2, stronger effect = lower value 1.08 | locus YHR079C, strain IRE1, stronger effect = lower value 1.05 | locus YHR082C, strain KSP1, stronger effect = lower value 1.05 | locus YHR205W, strain SCH9, stronger effect = lower value 0.977 | locus YIL147C, strain SLN1, stronger effect = lower value 0.964 | locus YJL095W, strain BCK1, stronger effect = lower value 1.06 | locus YJL128C, strain PBS2, stronger effect = lower value 0.931 | locus YJL157C, strain FAR1, stronger effect = lower value 0.983 | locus YJR016C, strain ILV3, stronger effect = lower value 0.98 | locus YJR066W, strain TOR1 (second series), stronger effect = lower value 0.971 | locus YJR066W, strain TOR1, stronger effect = lower value 1.07 | locus YKL048C, strain ELM1, stronger effect = lower value 0.979 | locus YKL067W, strain YNK1, stronger effect = lower value 0.98 | locus YKL101W, strain HSL1, stronger effect = lower value 0.985 | locus YKL193C, strain SDS22, stronger effect = lower value 0.972 | locus YKL203C, strain TOR2, stronger effect = lower value 1.04 | locus YLR113W, strain HOG1, stronger effect = lower value 0.973 | locus YLR133W, strain CKI1, stronger effect = lower value 0.985 | locus YLR403W, strain SFP1, stronger effect = lower value 0.965 | locus YML070W, strain DAK1, stronger effect = lower value 0.968 | locus YMR001C, strain CDC5, stronger effect = lower value 0.974 | locus YMR205C, strain PFK2 (second series), stronger effect = lower value 0.986 | locus YMR277W, strain FCP1, stronger effect = lower value 0.975 | locus YNL006W, strain LST8, stronger effect = lower value 0.986 | locus YNL020C, strain ARK1, stronger effect = lower value 0.997 | locus YNL161W, strain CBK1, stronger effect = lower value 0.977 | locus YNL183C, strain NPR1, stronger effect = lower value 1.05 | locus YNL207W, strain RIO2, stronger effect = lower value 0.98 | locus YNL222W, strain SSU72, stronger effect = lower value 0.97 | locus YNL307C, strain MCK1 (second series), stronger effect = lower value 0.97 | locus YOL078W, strain AVO1, stronger effect = lower value 0.977 | locus YOL136C, strain PFK27, stronger effect = lower value 0.975 | locus YOR061W, strain CKA2, stronger effect = lower value 0.972 | locus YOR119C, strain RIO1, stronger effect = lower value 0.982 | locus YOR231W, strain MKK1, stronger effect = lower value 1.04 | locus YOR329C, strain SCD5, stronger effect = lower value 0.98 | locus YPL031C, strain PHO85, stronger effect = lower value 0.983 | locus YPL153C, strain RAD53, stronger effect = lower value 0.956 | locus YPL204W, strain HRR25, stronger effect = lower value 0.96 | locus YPL209C, strain IPL1, stronger effect = lower value 0.98 | locus YPL256C, strain CLN2, stronger effect = lower value 1.02 | locus YPR025C, strain CCL1, stronger effect = lower value 0.969 | locus YPR106W, strain ISR1, stronger effect = lower value 0.979 | locus YPR111W, strain DBF20, stronger effect = lower value 0.967 | strain NNK1, stronger effect = lower value 0.978 | strain TSCII, stronger effect = lower value 0.972
